The results in this text go back to PubChem BioAssay (NCATS).

The target in experiment [1] is Lysine-specific demethylase 5B (Homo sapiens) (UniProt Q9UGL1). In words: Optimization screen for KDM5B Histone Demethylases FDH coupled qHTS against the LOPAC library (AID 1347166). An outline of the steps:
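KDM5BDeltaAP (200nM final) preincubated 10 min with compound, then 12.5uM H3K4Me3, 25uM a-ketoglutarate, ascorbate, Fe(II), NAD+ and FDH added; 50mM HEPES pH 7.5, 0.01% Tween-20. NADH fluorescence (340/450 nm) change over 30 min, room temperature.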

Experiment [2] in a line: qHTS to identify inhibitors of the type 1 interferon - major histocompatibility complex class I in skeletal muscle: primary screen against the NCATS LOPAC collection (AID 1347405).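 Further: lytic HiBiT luminescence reporting HLA-B protein level.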 Further: potency means the concentration at half of the fitted maximal effect. An outline of the steps: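 Luminescence from HiBiT fused to endogenous HLA-B in CRISPR-engineered human myoblasts served as the read-out. Cells received 4.0 ng/ml IFN-beta plus compound (seven concentrations, 1:4.3 steps, highest 46 uM final) for 24 hrs before lytic detection.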

A short description of experiment [3]: qHTS to identify inhibitors of the type 1 interferon - major histocompatibility complex class I in skeletal muscle: primary screen against the NCATS Pharmaceutical Collection (AID 1347407).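 Further: luminescence of HiBiT knocked into endogenous HLA-B as interferon-induced MHC class I level.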 Further: potency means the concentration at half of the fitted maximal effect. An outline of the steps: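 Cells were seeded with 4 ng/ml IFN-beta, incubated 1 h, then dosed with compounds over eight 1:5 steps up to 46 uM final. After 24 h at 37 C, HiBiT lytic reagent was added and luminescence read after 10 min lysis in the dark.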
In general terms: In qHTS, concentration-response curves come from the screen itself.

Experiment [4] can be described thus: qHTS for inhibitors of adenylyl cyclases using a fission yeast platform: a pilot screen against the NCATS LOPAC library (AID 1347410). An outline of the steps: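 Growth medium went into the plates first, then compounds were pinned (final up to 57 µM), then CHP2027 yeast were added. Plates were incubated overnight (18 h) at 30C in the dark, and GFP was measured by laser scanning cytometry.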

For experiment [5], the target named is Protein phosphatase 1D (Homo sapiens) (UniProt O15297). The experiment is described as follows: RapidFire Mass Spectrometry qHTS Assay for Modulators of WT P53-Induced Phosphatase 1 (WIP1) (AID 1347424).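 Further: amount of dephosphorylated VEPPL-S-QETFS peptide product formed by WIP1; series mostly up to about 63 µM.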 An outline of the steps:
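10 nM WIP1 preincubated with compounds 1 hr at room temperature in pH 7.5 Tris buffer with 30 mM MgCl2, 1 mM TCEP; 2 uM VEPPL-pS-QETFS phosphopeptide for 5 min, formic acid quench; dephosphorylated product quantified by RapidFire MS against labelled standard.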

For experiment [6] the target is unchanged. In words: Rhodamine-PBP qHTS Assay for Modulators of WT P53-Induced Phosphatase 1 (WIP1) (AID 1347425). Summed up: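 Steps: enzyme with Rh-PBP sensor and compounds, room-temperature incubation of 1 hr, baseline read, addition of VEPPL-pS-QETFS (10 uM final), kinetic fluorescence reads at 525/598 nm. Activity equals final minus baseline signal.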
A short description of experiment [7]: Validation qHTS assay for inhibitors of Activation Induced Cytidine Deaminase (AID): UDG Counterscreen signal (AID 1347427). An outline of the steps: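 Counterscreen read of UDG activity (2 U/mL, 4/3x) in the FRET deamination format with AID (1 uM, 4/3x), DJC20/DJC23 substrates (250 nM, 4x), 4 h at room temperature. NaOH stop, fluorescence at 560 ex/665 em.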

In experiment [8] the target is Single-stranded DNA cytosine deaminase (Homo sapiens) (UniProt Q9GZX7). In words: Validation qHTS assay for inhibitors of Activation Induced Cytidine Deaminase (AID): AID signal (AID 1347429). Further: potency means the concentration at half of the fitted maximal effect. An outline of the steps:
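Fluorescence at 540 nm excitation and 590 nm emission reports ssDNA cytosine deamination by AID, with UDG in the same well. Compound-treated reactions ran 4 hr at room temperature with DJC20/DJC23 substrate, followed by 30 min NaOH treatment.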

Experiment [9] can be described thus: Primary qHTS for inhibitors of La Crosse Virus (LACV) - induced cell death in SH-SY5Y cells (AID 1508616).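 Further: top concentration of the series differs between compounds; higher means more rescue of cells from virus-induced death.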 An outline of the steps: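 Protection against LACV-induced cell death is scored in SH-SY5Y cells exposed to compounds and virus (0.01 MOI) for 6 days. Data normalized to virus-infected DMSO wells and virus-free DMSO wells.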
The target of experiment [10] is Calcium and integrin-binding protein 1 (Homo sapiens) (UniProt Q99828). The experiment is described as follows: Validation qHTS for Identification of Calcium Integrin Binding protein 1 (CIB1) Competitor (AID 1508618). An outline of the steps: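 In this qHTS validation, the LOPAC set (up to 114 uM) was tested for blocking CIB1 binding to a fluorescein-tagged alphaIIb peptide, with FP detection at 480/540 nm.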

For experiment [11] the target is unchanged. In words: Primary qHTS for Identification of Calcium Integrin Binding Protein 1 (CIB1) Competitor (AID 1508620). Further: top concentration of the series differs between compounds. Summed up: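 Fluorescence polarization competition: GST-tagged CIB1 (1 uM final) preincubated with compound 15 min at room temperature, then FITC-labelled alphaIIb peptide (100 nM final) added. After 15 min at room temperature, polarization read at Ex 480/Em 540.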

A short description of experiment [12]: Confirmatory screen NINDS Rhodamine qHTS for Zika virus inhibitors (AID 1347161). Further: nearly all actives have a fitted effect of over 60% in size. Further: potency means the concentration at half of the fitted maximal effect. Summed up:
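In 10 mM Tris-HCl pH 8.0 containing 0.01% Tween 20, linked NS2B-NS3 protease (25 nM final) is exposed to test compounds for 15 min. Cleavage of 1.5 microM Rhodamine110 substrate is tracked by fluorescence over 15 min.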

Experiment [13] has as its system Zika virus NS2B-NS3 protease (linked construct). In words: 384 well plate NINDS Rhodamine confirmatory qHTS for Zika virus inhibitors (AID 1347164). Further: potency means the concentration at half of the fitted maximal effect; nearly all actives have a fitted effect of over 65% in size. The note with it: rhodamine-110 peptide substrate fluorescence. Summed up: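 Compounds are incubated about 15 minutes with linked protease (5, 30 or 60 nM final). Rhodamine 110-tagged Ac-LKRR substrate (10 microM final) is added and fluorescence measured after 25 minutes.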

Experiment [14] can be described thus: Vero cells viability qHTS for Zika virus inhibitors (AID 1347167). An outline of the steps:
(§1)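 Cells seeded at 2.5 x 10^5 cells/mL in DMEM with 4% FBS and attached overnight at 37 degrees C, then exposed to compound for 24 to 48 hours. Viability read as ATP content by CellTiter Glo luminescence.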

Experiment [15] can be described thus: HepG2 cells viability qHTS for Zika virus inhibitors (AID 1347168). Summed up: as §1
Experiment [16] in a line: qHTS to identify inhibitors of the type 1 interferon - major histocompatibility complex class I in skeletal muscle: primary screen against the NCATS Mechanism Interrogation Plate v5.0 (MIPE) Libary (AID 1347411). Further: nearly all actives have a fitted effect of over 65% in size. Further: potency means the concentration at half of the fitted maximal effect. An outline of the steps: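 Luminescence from HiBiT-tagged endogenous HLA-B*08:01 served as the MHC class I read-out. CRISPR-engineered C25cl48 human myoblasts received 4.0 ng/ml IFN-beta plus compound for 24 hrs, with an 11-point, 1:3 series topping at 46 uM final.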

A number with no mark means an inactive call. Results filed as inconclusive are left out. Calls of active or inactive are those of the source. The call rests on the fitted dose curve; in most records, active means well fitted curve in the direction sought with a large enough effect; inconclusive means small, poorly fitted or top-dose-only effect, or another doubt; inactive means no such curve, though single readings can be large; an effect the other way counts as inactive or inconclusive.

Lysine-specific demethylase 5B (Homo sapiens), sequence (Q9UGL1 whole entry, looked up): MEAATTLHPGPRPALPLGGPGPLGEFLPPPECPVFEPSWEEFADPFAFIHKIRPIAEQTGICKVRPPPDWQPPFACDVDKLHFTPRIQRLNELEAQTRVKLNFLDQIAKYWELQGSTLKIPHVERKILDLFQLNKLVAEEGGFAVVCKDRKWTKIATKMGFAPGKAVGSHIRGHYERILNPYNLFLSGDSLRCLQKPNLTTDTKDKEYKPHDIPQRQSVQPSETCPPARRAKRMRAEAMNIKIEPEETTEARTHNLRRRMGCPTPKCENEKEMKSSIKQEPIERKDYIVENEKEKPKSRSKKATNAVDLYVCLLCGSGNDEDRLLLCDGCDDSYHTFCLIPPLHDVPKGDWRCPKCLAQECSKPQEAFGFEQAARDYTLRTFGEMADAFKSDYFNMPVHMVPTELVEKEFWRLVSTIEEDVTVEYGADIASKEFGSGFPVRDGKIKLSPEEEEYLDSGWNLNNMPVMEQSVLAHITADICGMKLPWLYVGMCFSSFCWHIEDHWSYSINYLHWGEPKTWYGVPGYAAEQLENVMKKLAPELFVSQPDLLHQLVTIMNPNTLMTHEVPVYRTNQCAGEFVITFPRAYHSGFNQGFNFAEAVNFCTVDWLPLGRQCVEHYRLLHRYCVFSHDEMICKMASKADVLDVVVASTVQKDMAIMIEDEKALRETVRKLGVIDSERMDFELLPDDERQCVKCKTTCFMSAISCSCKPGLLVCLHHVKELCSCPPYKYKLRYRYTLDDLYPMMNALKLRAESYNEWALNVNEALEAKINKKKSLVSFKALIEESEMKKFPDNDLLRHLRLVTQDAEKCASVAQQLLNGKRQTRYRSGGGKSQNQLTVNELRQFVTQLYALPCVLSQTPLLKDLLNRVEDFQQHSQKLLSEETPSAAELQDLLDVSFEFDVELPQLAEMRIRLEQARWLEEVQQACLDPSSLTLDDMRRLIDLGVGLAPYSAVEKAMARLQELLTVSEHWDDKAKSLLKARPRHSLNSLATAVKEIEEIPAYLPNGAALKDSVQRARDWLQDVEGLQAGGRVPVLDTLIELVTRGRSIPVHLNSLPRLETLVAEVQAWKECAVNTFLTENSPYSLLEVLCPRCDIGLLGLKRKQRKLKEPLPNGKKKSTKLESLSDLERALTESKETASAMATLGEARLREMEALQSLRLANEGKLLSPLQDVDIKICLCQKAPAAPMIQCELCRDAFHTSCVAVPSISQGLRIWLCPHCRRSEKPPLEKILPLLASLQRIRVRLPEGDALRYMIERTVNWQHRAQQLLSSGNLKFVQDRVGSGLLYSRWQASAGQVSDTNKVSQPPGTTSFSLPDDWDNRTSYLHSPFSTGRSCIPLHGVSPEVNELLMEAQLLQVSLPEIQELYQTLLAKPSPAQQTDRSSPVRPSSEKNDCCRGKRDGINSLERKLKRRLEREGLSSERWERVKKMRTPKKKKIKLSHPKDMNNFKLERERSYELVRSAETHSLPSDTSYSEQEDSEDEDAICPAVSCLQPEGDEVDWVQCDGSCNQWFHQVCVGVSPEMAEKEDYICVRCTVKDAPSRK
Single-stranded DNA cytosine deaminase (Homo sapiens), sequence (Q9GZX7 whole entry, looked up): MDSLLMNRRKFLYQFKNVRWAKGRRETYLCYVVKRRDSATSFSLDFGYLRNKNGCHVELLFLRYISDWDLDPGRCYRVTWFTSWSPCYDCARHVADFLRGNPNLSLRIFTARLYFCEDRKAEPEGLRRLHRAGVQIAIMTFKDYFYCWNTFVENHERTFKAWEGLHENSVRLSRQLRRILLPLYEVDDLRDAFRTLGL
Calcium and integrin-binding protein 1 (Homo sapiens), sequence (Q99828 whole entry, looked up): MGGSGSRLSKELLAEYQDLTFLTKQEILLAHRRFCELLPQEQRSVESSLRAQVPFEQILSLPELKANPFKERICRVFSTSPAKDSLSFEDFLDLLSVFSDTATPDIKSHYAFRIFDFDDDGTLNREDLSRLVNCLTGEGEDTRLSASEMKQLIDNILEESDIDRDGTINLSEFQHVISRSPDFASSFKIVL
Protein phosphatase 1D (Homo sapiens), sequence (O15297 whole entry, looked up): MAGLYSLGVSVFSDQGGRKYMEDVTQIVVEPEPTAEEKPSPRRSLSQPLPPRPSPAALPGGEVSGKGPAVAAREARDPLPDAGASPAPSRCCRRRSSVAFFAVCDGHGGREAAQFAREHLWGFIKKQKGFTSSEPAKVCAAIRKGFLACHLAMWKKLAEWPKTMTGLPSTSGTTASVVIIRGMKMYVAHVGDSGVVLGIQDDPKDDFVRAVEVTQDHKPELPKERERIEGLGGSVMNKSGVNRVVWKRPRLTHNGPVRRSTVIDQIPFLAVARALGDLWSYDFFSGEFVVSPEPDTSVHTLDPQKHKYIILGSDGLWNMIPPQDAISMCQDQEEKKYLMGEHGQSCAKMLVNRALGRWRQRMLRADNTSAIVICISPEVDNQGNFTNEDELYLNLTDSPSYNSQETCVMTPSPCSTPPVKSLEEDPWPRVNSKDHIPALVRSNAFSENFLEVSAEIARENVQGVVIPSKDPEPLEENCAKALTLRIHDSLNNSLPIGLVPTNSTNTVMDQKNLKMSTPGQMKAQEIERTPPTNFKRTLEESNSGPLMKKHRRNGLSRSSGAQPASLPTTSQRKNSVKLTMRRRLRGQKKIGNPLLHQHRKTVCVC

Regarding `CC(C)[N+](C)(CCOC(=O)C1c2ccccc2Oc2ccccc21)C(C)C`, the Potency result in experiment [1], in experiment [2], in experiment [3], in experiment [5], in [8] and in experiment [9] was “inactive” throughout. In experiment [11], the Potency result is “inactive”. Further, the result in experiment [4], in experiment [6], in experiment [7] and in experiment [10] was inactive.

With `CN(C)[C@@H]1C(=O)C(C(N)=O)=C(O)[C@@]2(O)C(=O)C3=C(O)c4c(O)ccc(Cl)c4[C@@H](O)[C@H]3C[C@@H]12`, the Potency in experiment [12] is 12.4 µM (active); in [13] it was 25.1 µM (active). In addition, the Potency result in experiment [2], in [3], in experiment [5], in [8], in experiment [9] and in [11] was “inactive” throughout. Moreover, the compound was classed as inactive in experiment [4], in [6], in experiment [7] and in [10].

In the case of `CCCN(CCC)CCc1cccc2c1CC(=O)N2`, the Potency result in experiment [1], in [2], in experiment [3], in [5], in experiment [8] and in [9] was “inactive” each time. The Potency entry in experiment [11] is “inactive”. Besides, the outcome in [4], in experiment [6], in experiment [7] and in experiment [10] was inactive.

For `CN=C(NC#N)NCCSCc1nc[nH]c1C`, the Potency entry in experiment [1], in [2], in [3], in [5], in [8] and in experiment [9] was “inactive” throughout. For the same compound, the Potency entry in experiment [11] was “inactive”. The compound was called inactive in [4], in experiment [6], in experiment [7] and in [10].

For the compound `CCO/C([O-])=N/c1c[n+](N2CCOCC2)no1`, the Potency entry in experiment [1], in experiment [2], in [3], in [5], in [8] and in experiment [9] was “inactive” throughout. For the same compound, the Potency result in [11] was “inactive”. Further, the compound was classed as inactive in experiment [4], in experiment [6], in experiment [7] and in experiment [10].

Take `CC[N+](C)(C)c1cccc(O)c1`: the Potency entry in experiment [1], in experiment [2], in [3], in [5], in [8] and in experiment [9] was “inactive” throughout. Also, the Potency result in [11] is “inactive”. Moreover, the compound was called inactive in [4], in experiment [6], in [7] and in experiment [10].

For the compound `CCOC(=O)c1cnc2c(cnn2CC)c1NN=C(C)C`, the Potency result in [12], in experiment [1], in experiment [2], in experiment [3], in experiment [5] and in experiment [8] was “inactive” throughout. Further, the Potency entry in experiment [9] and in [11] was “inactive” each time. For the same compound, the call in experiment [14], in experiment [15], in experiment [4], in [6], in experiment [7] and in experiment [10] was inactive.

In the case of `CN(C)CC[C@@H](c1ccc(Br)cc1)c1ccccn1`, the Potency result in experiment [1], in experiment [2], in experiment [3], in experiment [5], in [8] and in experiment [9] was “inactive” each time. The Potency result in [11] was “inactive”. The result in experiment [4], in experiment [6], in experiment [7] and in experiment [10] was inactive.

As to `COc1ccc([C@@H]2Sc3ccccc3N(CCN(C)C)C(=O)[C@@H]2OC(C)=O)cc1`, the Potency result in experiment [1], in [2], in experiment [3], in [16], in experiment [5] and in [8] was “inactive” each time. For the same compound, the Potency result in experiment [9] and in experiment [11] was “inactive” in each case. Besides, the result in experiment [4], in [6], in experiment [7] and in experiment [10] was inactive.

For `CC(=O)[C@]1(O)Cc2c(O)c3c(c(O)c2[C@@H](O[C@H]2C[C@H](N)[C@H](O)[C@H](C)O2)C1)C(=O)c1ccccc1C3=O`, the Potency result in [1], in [5] and in experiment [9] was “inactive” in each case. Besides, the Potency in experiment [2] is 1 µM (active); in experiment [3] it was 5.28 µM (active); in experiment [16] it was 2.08 µM (active); in experiment [8], 2 µM (active). The outcome in [4], in [6] and in experiment [7] was inactive.
